Source: the supplement of paper PMC11624193, “Coupling cellular drug-target engagement to downstream pharmacology with CeTEAM” (Nature Communications, 2024)

biological target: PARP1 L713F-nLuc biosensor (HCT116) (UniProt P09874); assay: PARP1 L713F-nLuc/akaLuc ratio relative to DMSO control (biosensor stabilization) (fold change); higher = more PARP1 biosensor stabilization (target engagement / stabilizer), active = hit call of the paper; conditions: stock concentration (mM; final µM = stock mM x 1): 10; 24 h
Sequence (P09874 whole entry L713F, looked up): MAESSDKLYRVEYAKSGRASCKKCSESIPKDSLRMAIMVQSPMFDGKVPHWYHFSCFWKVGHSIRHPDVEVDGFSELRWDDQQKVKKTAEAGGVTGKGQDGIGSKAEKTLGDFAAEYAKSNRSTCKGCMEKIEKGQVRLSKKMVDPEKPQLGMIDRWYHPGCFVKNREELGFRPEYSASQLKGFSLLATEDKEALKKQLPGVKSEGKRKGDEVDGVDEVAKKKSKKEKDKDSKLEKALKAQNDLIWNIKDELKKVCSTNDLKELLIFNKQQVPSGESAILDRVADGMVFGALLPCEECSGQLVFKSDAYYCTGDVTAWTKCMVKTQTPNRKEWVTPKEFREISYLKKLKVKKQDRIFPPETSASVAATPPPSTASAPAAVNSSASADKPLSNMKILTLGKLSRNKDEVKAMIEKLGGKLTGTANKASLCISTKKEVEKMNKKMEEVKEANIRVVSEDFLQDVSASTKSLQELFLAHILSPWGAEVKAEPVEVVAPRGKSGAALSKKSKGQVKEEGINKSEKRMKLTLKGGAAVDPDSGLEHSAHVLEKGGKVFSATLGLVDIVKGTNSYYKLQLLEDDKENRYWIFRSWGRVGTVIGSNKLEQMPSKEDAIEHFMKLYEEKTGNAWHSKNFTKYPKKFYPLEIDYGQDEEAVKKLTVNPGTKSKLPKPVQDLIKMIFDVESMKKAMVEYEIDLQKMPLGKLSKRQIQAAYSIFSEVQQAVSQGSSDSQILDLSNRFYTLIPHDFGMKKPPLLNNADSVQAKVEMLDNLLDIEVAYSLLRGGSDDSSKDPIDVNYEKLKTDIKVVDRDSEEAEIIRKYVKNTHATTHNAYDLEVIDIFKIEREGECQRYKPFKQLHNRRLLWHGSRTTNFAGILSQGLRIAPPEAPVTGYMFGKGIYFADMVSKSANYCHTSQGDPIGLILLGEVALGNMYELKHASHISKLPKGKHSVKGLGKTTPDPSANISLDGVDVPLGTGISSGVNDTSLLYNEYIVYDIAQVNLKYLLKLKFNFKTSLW

SMILES | PARP1 L713F-nLuc/akaLuc ratio
N#Cc1c(O)c2c(-c3ccc(-c4ccccc4O)cc3)csc2[nH]c1=O | 0.692 (inactive)
CC(=O)N[C@@H](CCCCN)C(=O)Nc1ccc2c(C)cc(=O)oc2c1 | 0.736 (inactive)
Cc1cc(CN2CCN(c3c(Br)cnc4nc(-c5ccc(N6CCN(C)CC6)cc5)[nH]c34)CC2)no1 | 1.37 (inactive)
COc1cccc(OC)c1C(=O)OCc1cc(O)ccc1O[C@@H]1O[C@H](CO)[C@@H](O)[C@H](O)[C@H]1O [Curculigoside] | 0.993 (inactive)
CC[C@H](NC(=O)[C@H](C)NC)C(=O)N1C[C@@H](O)C[C@H]1Cc1c(-c2[nH]c3cc(F)ccc3c2C[C@@H]2C[C@H](O)CN2C(=O)[C@H](CC)NC(=O)[C@H](C)NC)[nH]c2cc(F)ccc12 [Birinapant] | 0.946 (inactive)
CCS(=O)(=O)N1CCC([C@@H](C)n2c(C)c(C(=O)NCc3c(OC)cc(C)[nH]c3=O)c3ccccc32)CC1 | 1.51 (inactive)
N#CC[C@H](C1CCCC1)n1cc(-c2ncnc3[nH]ccc23)cn1 [Ruxolitinib (S enantiomer)] | 1.63 (inactive)
